Experimental data: PMC5700166

Each sequence was assayed against T1, GST-Nv-NF-kB (Ser allele) (Nematostella vectensis, UniProt A7UNT2 2-411) (assay: protein-binding microarray (PBM); PBM: ~300 nM protein, 6 mM HEPES pH 7.8, 80 mM KCl, 0.5 mM EDTA, 0.5 mM EGTA, 6% glycerol, 35 ng/ul poly-dIdC, 1% milk, 1 h, room temperature; Ap Aiptasia and Nv Nematostella (sea anemones) / Co Capsaspora / Aq Amphimedon (sponge) / Dm Drosophila / Hu human; RHD is the Rel homology domain; high values mean tight binding). Settings: dsDNA, one strand shown.
T1 sequence: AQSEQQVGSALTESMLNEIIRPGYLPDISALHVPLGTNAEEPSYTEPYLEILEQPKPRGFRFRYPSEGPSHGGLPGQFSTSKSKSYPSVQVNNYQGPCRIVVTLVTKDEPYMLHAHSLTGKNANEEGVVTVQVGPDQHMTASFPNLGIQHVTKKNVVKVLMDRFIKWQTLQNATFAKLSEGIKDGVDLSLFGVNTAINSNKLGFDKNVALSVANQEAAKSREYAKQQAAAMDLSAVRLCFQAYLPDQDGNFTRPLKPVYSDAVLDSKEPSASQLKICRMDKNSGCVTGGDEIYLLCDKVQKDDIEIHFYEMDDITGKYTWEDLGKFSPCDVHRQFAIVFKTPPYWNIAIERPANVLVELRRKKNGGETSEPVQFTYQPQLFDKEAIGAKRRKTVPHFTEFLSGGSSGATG

Sequence | binding signal [z-score]
CCGATTAACATCAAACATCCCCCTGATGTTAATCGGGTCTTGATTCGCTTGACGCTGCTG | 6.41
CCGATTAACATCACATTGGGAAATGATGTTAATCGGGTCTTGATTCGCTTGACGCTGCTG | 1.58
CCGATTAACATCAAGGAATTCCCTGATGTTAATCGGGTCTTGATTCGCTTGACGCTGCTG | 6.37
CCGATTAACATCAGGGGGGGGGATGATGTTAATCGGGTCTTGATTCGCTTGACGCTGCTG | 5.68
CCGATTAACATCAAATTGGGAAATGATGTTAATCGGGTCTTGATTCGCTTGACGCTGCTG | 2.19
CCGATTAACATCAGAGTATCCCCTGATGTTAATCGGGTCTTGATTCGCTTGACGCTGCTG | 5.44
CCGATTAACATCACCCCCTCCCCTGATGTTAATCGGGTCTTGATTCGCTTGACGCTGCTG | 3.78
CCGATTAACATCAGGGGGGGACATGATGTTAATCGGGTCTTGATTCGCTTGACGCTGCTG | 4.34
CCGATTAACATCAGGGAAAGGGATGATGTTAATCGGGTCTTGATTCGCTTGACGCTGCTG | 3.11
CCGATTAACATCAATAAAATCCCTGATGTTAATCGGGTCTTGATTCGCTTGACGCTGCTG | 4.09
CCGATTAACATCAGGCATCCCCCTGATGTTAATCGGGTCTTGATTCGCTTGACGCTGCTG | 4.92
CCGATTAACATCAGGCATTCCCATGATGTTAATCGGGTCTTGATTCGCTTGACGCTGCTG | 1.11
CCGATTAACATCAAAATTCCCTGTGATGTTAATCGGGTCTTGATTCGCTTGACGCTGCTG | 6.24
CCGATTAACATCAAAAAATCCCTTGATGTTAATCGGGTCTTGATTCGCTTGACGCTGCTG | 5.87
CCGATTAACATCAACTATCCCCCTGATGTTAATCGGGTCTTGATTCGCTTGACGCTGCTG | 5.03
CCGATTAACATCAAAATCACCCCTGATGTTAATCGGGTCTTGATTCGCTTGACGCTGCTG | 3.66
CCGATTAACATCAGACCCCCCCCTGATGTTAATCGGGTCTTGATTCGCTTGACGCTGCTG | 3.56
CCGATTAACATCAAAAGCCCCCTTGATGTTAATCGGGTCTTGATTCGCTTGACGCTGCTG | 5.65
CCGATTAACATCAGCCCCCCCCATGATGTTAATCGGGTCTTGATTCGCTTGACGCTGCTG | 2.7
CCGATTAACATCAAAAAACCCCATGATGTTAATCGGGTCTTGATTCGCTTGACGCTGCTG | 6.05

Sequence | binding signal [z-score]
CCGATTAACATCACCCCGCCCCCTGATGTTAATCGGGTCTTGATTCGCTTGACGCTGCTG | 3.65
CCGATTAACATCAAGGAACCCCCTGATGTTAATCGGGTCTTGATTCGCTTGACGCTGCTG | 6.23
CCGATTAACATCAACAACCCCCCTGATGTTAATCGGGTCTTGATTCGCTTGACGCTGCTG | 5.06
CCGATTAACATCAGGGGGTTCACTGATGTTAATCGGGTCTTGATTCGCTTGACGCTGCTG | 4.69
CCGATTAACATCACTTCCCCCCATGATGTTAATCGGGTCTTGATTCGCTTGACGCTGCTG | 4.67
CCGATTAACATCAGGGGGGAACATGATGTTAATCGGGTCTTGATTCGCTTGACGCTGCTG | 6.09
CCGATTAACATCAAATACCCCCCTGATGTTAATCGGGTCTTGATTCGCTTGACGCTGCTG | 6.55
CCGATTAACATCAATCCACCCCCTGATGTTAATCGGGTCTTGATTCGCTTGACGCTGCTG | 3.94
CCGATTAACATCAAAAAATCACCTGATGTTAATCGGGTCTTGATTCGCTTGACGCTGCTG | 5.57
CCGATTAACATCAAGAAAATCCCTGATGTTAATCGGGTCTTGATTCGCTTGACGCTGCTG | 4.75
CCGATTAACATCAAGGGGGGGGCTGATGTTAATCGGGTCTTGATTCGCTTGACGCTGCTG | 3.66
CCGATTAACATCAGTGTCCCGTTTGATGTTAATCGGGTCTTGATTCGCTTGACGCTGCTG | 1.48
CCGATTAACATCAGCTCCCCCCCTGATGTTAATCGGGTCTTGATTCGCTTGACGCTGCTG | 3.44
CCGATTAACATCAGGGGGGAGACTGATGTTAATCGGGTCTTGATTCGCTTGACGCTGCTG | 5.69
CCGATTAACATCAATCCCCCCCGTGATGTTAATCGGGTCTTGATTCGCTTGACGCTGCTG | 4.97
CCGATTAACATCAGGGGGTTATATGATGTTAATCGGGTCTTGATTCGCTTGACGCTGCTG | 6.26
CCGATTAACATCAGAAAGTTCCCTGATGTTAATCGGGTCTTGATTCGCTTGACGCTGCTG | 3.65
CCGATTAACATCAGGGGGAGTTATGATGTTAATCGGGTCTTGATTCGCTTGACGCTGCTG | 6.11
CCGATTAACATCAGATAAACCCCTGATGTTAATCGGGTCTTGATTCGCTTGACGCTGCTG | 3.09
